# Test results reported in PubChem BioAssay AID376 (PDSP, 2006).
# Out of some 2,000 compounds screened, about 250 (12%) were called active. Shown is part of a subset that was picked to be rich in actives. A number with no mark means an inactive call. Cut-off read from the data, not from the text of the source: active = hERG blockade below about -20% or above about 20%; inactive = in between.
# Molecular target: Voltage-gated inwardly rectifying potassium channel KCNH2 (Homo sapiens) (UniProt Q12809)
# Assay: KCNH2 potassium channel function modulators, cell-based (AID 376);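 note: 0% = buffer alone and 100% = reference blocker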
# Conditions: hERG-expressing cells, channel activity single-concentration screen; concentration not given here
# Chain of Voltage-gated inwardly rectifying potassium channel KCNH2 (Homo sapiens) (Q12809 whole entry, looked up): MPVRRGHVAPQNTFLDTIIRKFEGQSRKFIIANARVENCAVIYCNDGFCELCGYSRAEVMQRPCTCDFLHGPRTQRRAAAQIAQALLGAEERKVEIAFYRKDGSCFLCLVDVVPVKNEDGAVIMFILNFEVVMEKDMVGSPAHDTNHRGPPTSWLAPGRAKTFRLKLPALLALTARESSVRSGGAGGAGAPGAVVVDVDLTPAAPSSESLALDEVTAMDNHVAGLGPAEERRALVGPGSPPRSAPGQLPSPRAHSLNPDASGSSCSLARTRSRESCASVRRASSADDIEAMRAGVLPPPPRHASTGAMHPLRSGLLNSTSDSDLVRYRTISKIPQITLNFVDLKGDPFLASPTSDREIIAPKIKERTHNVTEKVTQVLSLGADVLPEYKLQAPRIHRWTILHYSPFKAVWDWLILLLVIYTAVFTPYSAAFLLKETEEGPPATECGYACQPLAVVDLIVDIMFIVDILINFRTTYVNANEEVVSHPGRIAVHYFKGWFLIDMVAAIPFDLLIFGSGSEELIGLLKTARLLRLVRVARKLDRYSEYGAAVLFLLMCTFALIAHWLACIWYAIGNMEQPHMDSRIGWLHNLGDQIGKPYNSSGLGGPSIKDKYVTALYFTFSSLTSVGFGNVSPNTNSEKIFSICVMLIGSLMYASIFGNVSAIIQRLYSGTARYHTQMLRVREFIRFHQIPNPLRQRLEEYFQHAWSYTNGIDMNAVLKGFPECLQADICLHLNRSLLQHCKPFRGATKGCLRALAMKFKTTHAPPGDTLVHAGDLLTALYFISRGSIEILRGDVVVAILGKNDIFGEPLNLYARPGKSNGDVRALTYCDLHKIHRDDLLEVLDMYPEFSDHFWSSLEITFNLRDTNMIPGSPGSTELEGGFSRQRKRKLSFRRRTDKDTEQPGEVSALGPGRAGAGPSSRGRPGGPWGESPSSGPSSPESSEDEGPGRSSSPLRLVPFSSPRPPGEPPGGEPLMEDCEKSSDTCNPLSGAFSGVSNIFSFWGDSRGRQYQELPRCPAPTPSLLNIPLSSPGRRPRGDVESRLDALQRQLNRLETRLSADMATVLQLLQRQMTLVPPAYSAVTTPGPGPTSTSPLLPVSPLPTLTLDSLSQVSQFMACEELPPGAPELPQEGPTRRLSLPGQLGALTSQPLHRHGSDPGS
row,SMILES,hERG blockade
1,NNC(=O)CCSc1ccccc1,3.37%
2,COC(=O)c1ccc(CCc2cc(O)ccc2O)cc1,11.9%
3,Clc1ccccc1C(Nc1ncccn1)Nc1ncccn1,3.73%
4,NC(Cc1ccccc1)C(=O)O (stereo not given),16.4%
5,CC1CCCC2(CC[N+](C)(CCC[N+](C)(C)C)CC2)C1 (stereo not given),17.8%
6,CC(C)(C)c1ccc(NS(=O)(=O)c2ccc(N)cc2)cc1,-2.98%
7,O=C(O)c1ccc(C(=O)O)c(C(=O)Nc2ccc3c(c2)Cc2ccccc2-3)c1,-3.35%
8,CC1(C)SC2C(C(=O)O)N=C(Cc3ccccc3)N2C1C(=O)O (stereo not given),4.53%
9,NC(=S)SCCC(=O)O,0.17%
10,c1ccc(CCCNc2nnnc3ccccc23)cc1,3.75%
11,Cn1c(=O)c2c(nc(NN=Cc3ccccc3C(=O)O)n2C)n(C)c1=O,-7%
12,NS(=O)(=O)c1ccc(N=Nc2cc3ccccc3c(C(=O)O)c2O)cc1,33.3% (active)
13,Cc1cccc(CNc2ncnc3[nH]ncc23)c1,-7.57%
14,S=C(S)NCCCn1ccnc1,-3.79%
15,CC1(c2ccccc2)OC2CC3C4CCC5=CC(=O)C=CC5(C)C4(F)C(O)CC3(C)C2(C(=O)CO)O1 (stereo not given),6.41%
16,O=C1CNCCCN2CCN(CCCNCC(=O)Nc3ccc(cc3)S(=O)(=O)c3ccc(cc3)NC(=O)CNCCCN3CCN(CCCNCC(=O)Nc4ccc(cc4)S(=O)(=O)c4ccc(cc4)N1)CC3)CC2,5.8%
17,S=c1nc(-c2nc(=S)[nH]c3c2CCCCCCCCCC3)c2c([nH]1)CCCCCCCCCC2,0.0358%
18,Fc1cccc(F)c1C(Nc1nncs1)Nc1nncs1,-2.76%
19,Cc1cccc2cc3ccc4ccccc4c3cc12,11.1%
20,Nc1ncnc2c1nc(-c1ccccc1)n2C1OC(CO)C(O)C1O (stereo not given),-5.56%
21,Cc1cc(N2CCN(C)CC2)n2nc(-c3ccc(Cl)cc3)nc2n1,90% (active)
22,Clc1ccc(-c2nnc(-c3cccc4ccccc34)o2)cc1Cl,-2.83%
23,O=C(O)C=C(C(=O)O)C12CCN3CC4=CCOC5CC(=O)NC1C5C4CC32 (stereo not given),20.4% (active)
24,Clc1ccc(CSCc2ccc(Cl)cc2Cl)c(Cl)c1,5.81%
25,Nc1nc(Cl)cc(NCCO)n1,-8.52%

row,SMILES,hERG blockade
1,OCC1OC(n2cnc3c(SCc4ccccc4)ncnc32)C(O)C1O (stereo not given),22.8% (active)
2,O=C(O)C1CCCN1 (stereo not given),5.2%
3,CN1CCN(CCCN)CC1,-1.63%
4,O=C(O)C1CCCN1Cc1c[nH]c2ccccc12 (stereo not given),-17.1%
5,O=C1c2ccccc2-c2ccc(N=[N+]([O-])c3ccc4c(c3)C(=O)c3ccccc3-4)cc21,-2.94%
6,O=c1c2ccccc2sc2c(CO)ccc(NCCN3CCCCC3)c12,46% (active)
7,CSC(=[SH+])[N-]N=C(c1ccccn1)c1ccccn1.[Cu][Br],3.34%
8,Cc1ccc(N2CCN(CCC(=O)O)CC2)cc1,-0.109%
9,BrC(c1cccc2ccccc12)c1cccc2ccccc12,-6.84%
10,CN(C)CCC(C(=O)C(C)(C)C)c1ccccn1 (stereo not given),-9.42%
11,CN(C)CCCC1c2ccccc2Oc2ccc(C(F)(F)F)cc21 (stereo not given),32.9% (active)
12,O=C(O)c1ccncc1.O=C(O)c1ccncc1.[Cl][Pt]([Cl])([Cl])[Cl],16.7%
13,CC(C)NCCC(O)c1cc2ccccc2o1 (stereo not given),7.89%
14,CN(C)CCCN1c2ccccc2Sc2cnccc21,73.5% (active)
15,Oc1ccccc1C(Sc1nc2ccccc2s1)Sc1nc2ccccc2s1,-6.16%
16,O=C(O)C(Cc1ccccc1-c1ccccc1)C(=O)O,19.4%
17,COC(=O)C1C(O)CCC2CN3CCc4c([nH]c5ccccc45)C3CC21 (stereo not given),42.5% (active)
18,CC(CO)(CO)N=Cc1cc(I)cc(I)c1O,5%
19,O=C(CSc1nc2ccccc2s1)c1sc2sc3ccccc3[n+]2c1O,1.71%
20,OCCCNCc1ccncc1,-7.86%
21,CN(CC(=O)O)CC(=O)O,9.14%
22,CC12CCC(=O)C=C1CCC1C2CCC2(C)C(C(=O)Cn3cnc4c(=S)nc[nH]c43)CCC12 (stereo not given),12.1%
23,O=C1C=CC(=Nc2cccc3c(N=C4C=CC(=O)O4)cccc23)O1,-12%
24,O=C(O)CSc1cc(-c2ccccc2)nc2ccccc12,-16.2%
25,CC1(CC(=O)O)OC2CCCCCC2O1 (stereo not given) (tested in a mixture with another compound),1.56%

row,SMILES,hERG blockade
1,CCOc1ccc2c(ccc(C=Cc3cc(C)c4cccnc4c3O)[n+]2C)c1,37% (active)
2,Nc1ccc(N(S(=O)(=O)c2ccccc2)S(=O)(=O)c2ccccc2)c(Cl)c1,0.845%
3,C=C(C)CN(CC#N)CC(=C)C,-3.17%
4,CC1CCC2(C(=O)O)CCC3(C)C(=CCC4C5(C)CC(O)C(O)C(C)(CO)C5C(O)CC43C)C2C1C (stereo not given),17.2%
5,NCCCc1c(-c2ccccc2)nc(N)[nH]c1=O,-2.69%
6,S=C1NCN2CCN(CC2)CNC(=S)C(=S)NCN2CCN(CC2)CNC1=S,17.9%
7,Nc1cc(S(=O)(=O)O)cc2ccc(S(=O)(=O)O)cc12,-2.77%
8,CCN(CC)CC(O)c1ccc2ccc3ccccc3c2c1 (stereo not given),-73.4% (active)
9,O=C(O)c1cc(C(=O)C(=O)c2cc(C(=O)O)c(O)c3ccccc23)c2ccccc2c1O,18.7%
10,CSc1nnnc2ccccc12,8.81%
11,O=C(O)CC[P+](c1ccccc1)(c1ccccc1)c1ccccc1,19.1%
12,O=C(O)C(Cc1c[nH]c2ccccc12)C(=O)NO (stereo not given),-0.439%
13,COc1ccc(CSC2=C(C#N)C(=O)NC3(CCCCC3)S2)cc1,-27.9% (active)
14,O=C(O)c1cc2c(cc1S(=O)(=O)O)C1C(C3C2C2(Cl)C(Cl)=C(Cl)C3(Cl)C2(Cl)Cl)C2(Cl)C(Cl)=C(Cl)C1(Cl)C2(Cl)Cl (stereo not given),3.63%
15,O=C(O)C=CC(=O)Nc1cccc2c1-c1ccccc1C2=O,-8.93%
16,CN(C)CCCN1c2ccccc2C(C)(C)c2ccccc21,34.9% (active)
17,Nc1ncnc2nc[nH]c12.Nc1ncnc2nc[nH]c12.[Cl][Pt]([Cl])([Cl])[Cl],0.497%
18,CCC(N)(C(=O)O)C(C)C (stereo not given),-13.5%
19,OC1CC2CCC(C1)N2CCCN1c2ccccc2Sc2ccc(Cl)cc21 (stereo not given),89.8% (active)
20,COC(=O)C1C(OS(=O)(=O)O)CCC2CN3CCc4c([nH]c5ccccc45)C3CC21 (stereo not given),-1.73%
21,Nc1ccc(S(=O)(=[OH+])[NH2+]c2ncccn2)cc1.[Ag+],89.5% (active)
22,C=CCNS(=O)(=O)c1ncnc2nc[nH]c12,-2.53%
23,CC(=O)Nc1ccc2c(c1)C(=Cc1ccc([N+](C)(C)C)cc1)c1ccccc1-2,24.7% (active)
24,OCc1ccncc1.OCc1ccncc1.[Cl][Pt]([Cl])([Cl])[Cl],1.38%
25,O=C(O)CC12CC3CC(CC(O)(C3)C1)C2,-8.63%

row,SMILES,hERG blockade
1,Cc1ccc(S(=O)(=O)NC(CO)C(=O)O)cc1 (stereo not given),23.3% (active)
2,Oc1ccc2ccccc2c1Cc1c(O)ccc2ccccc12,8.8%
3,CCOC(=O)C1=C(C)NC(=O)NC1c1coc2cc(C)cc(C)c2c1=O (stereo not given),-8.18%
4,Oc1c(Br)cc(Br)cc1CN(Cc1cc(Br)cc(Br)c1O)C1CCCCC1,-7.44%
5,O=C(O)C1C2C=CC(O2)C1C(=O)NCc1cccnc1 (stereo not given),5.66%
6,O=C(O)C(CCc1ccccn1)c1ccccc1 (stereo not given),5.69%
7,COc1cc(N=Nc2cccc(S(N)(=O)=O)c2)c2ccccc2c1N,70.8% (active)
8,CN(C)CCC(=O)C1(O)CCC2C3CC=C4CC(O)CCC4(C)C3CCC21C (stereo not given),2.46%
9,O=C(O)C(Cc1ccc(O)c([N+](=O)[O-])c1)N1C(=O)c2ccccc2C1=O (stereo not given),-10.2%
10,CC(=O)C1CCC2C1(C)CC=C1C23C=CC2(CC(O)CCC12C)C(C(=O)O)C3C(=O)O (stereo not given),3.22%
11,Nc1c(S(=O)(=O)O)cc(S(=O)(=O)O)c2ccc(N=Nc3ccccc3)c(O)c12,11.9%
12,NS(=O)(=O)c1cc2c(cc1Cl)=NC(CCC(=O)O)=NS=2(=O)O,-4.14%
13,O=[N+]([O-])c1ccc2ncccc2c1CCc1c([N+](=O)[O-])ccc2ncccc12,2.28%
14,C[N+]1(CCN=C=NC2CCCCC2)CCOCC1,4.24%
15,c1ccc(C(CCN2CC3CCC(CC3)C2)c2ccccc2)cc1,56.9% (active)
16,O=Nc1c(O)[nH]c2ccccc12.O=Nc1c(O)[nH]c2ccccc12.[Cu],0.0535%
17,Clc1ccc2c(N3CCC(CCC4CCN(c5ncnc6cc(Cl)ccc56)CC4)CC3)ncnc2c1,-8.41%
18,N=c1nc(N)nc(N)n1-c1ccc(S(N)(=O)=O)cc1,-2.11%
19,O=C(O)Cn1ccnc1[N+](=O)[O-],-10.9%
20,c1ccc2c(c1)C(=Nc1ccc(N=C3c4ccccc4-c4ccccc43)cc1)c1ccccc1-2,6.51%
21,COc1ccc(CC[N+]2(C)COc3cc4oc(=O)cc(C)c4cc3C2)cc1OC (stereo not given),11%
22,Oc1ccc(Cc2cc(Cl)cc(Cl)c2O)cc1Cl,45.1% (active)
23,Nc1nc(SCC(=O)O)[nH]c(=O)c1N,5.23%
24,O=C(c1cc(Br)ccc1O)c1cc(Br)ccc1O,-0.498%
25,C=CCC(C(=O)O)c1ccccc1 (stereo not given),-1.33%
